# The list is not random: actives were taken first. Their share in the collection is about 3.7%.
# DRD3 antagonist: antagonists of human D3 dopamine receptor; max response, negative = inhibition, %; D3R cells, DiscoveRx beta-arrestin luminescence, antagonist mode; hits give low values; AID 652054; 2.5% of 360,000 active; P35462; in the data active = max response below about -50%; inconclusive = no clear call, values can overlap the other calls; note: % is set by controls: 0 for no effect and ±100 for the full control effect
# Target sequence (P35462 whole entry, looked up): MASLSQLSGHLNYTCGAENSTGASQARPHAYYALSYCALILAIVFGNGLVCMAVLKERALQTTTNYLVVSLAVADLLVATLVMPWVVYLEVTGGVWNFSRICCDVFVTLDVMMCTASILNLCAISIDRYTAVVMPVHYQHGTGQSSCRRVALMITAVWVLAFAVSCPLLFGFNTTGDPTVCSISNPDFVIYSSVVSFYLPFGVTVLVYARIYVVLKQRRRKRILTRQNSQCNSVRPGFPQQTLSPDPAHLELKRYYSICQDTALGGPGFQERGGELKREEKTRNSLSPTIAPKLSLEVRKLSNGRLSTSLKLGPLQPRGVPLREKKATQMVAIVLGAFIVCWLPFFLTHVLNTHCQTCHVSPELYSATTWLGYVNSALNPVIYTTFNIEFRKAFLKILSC
#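 Cells expressing the human receptor were seeded at 1500 cells/well, incubated overnight at 37 degrees C in 5% CO2, then exposed to library compounds with dopamine controls for 90 minutes at 37 degrees C before luminescent detection.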
# B2AR arrestin: beta2AR (human) beta-arrestin recruitment activity; P07550; beta-arrestin recruitment to beta2AR, cell-based reporter; Potency, µM (top dose mostly 46.1 µM), for inactives: at the highest dose activation, usual class: activators; 0.02% of 330,000 active; AID 492947;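 note: potency is the fitted concentration of half-maximal effect; 0% = DMSO controls and full agonism = EC100 isoproterenol or metaproterenol; nearly all actives have a fitted effect of over 65% in size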
# BRCA1 expr act: BRCA1 expression activation; MCF7-BRCA1-FFLuc reporter, luminescence, 48 h; response scale: scaled: vehicle 0%, 10 µM genistein 100%; Potency, µM (titrated, usually from 46.1 µM), for the others: at the highest dose activation, most hits filed as activators; 1.1% of 380,000 active; note: potency is the fitted concentration of half-maximal effect; nearly all actives have a fitted effect of over 80% in size
#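 First, MCF7-BRCA1-FFLuc cells (2000/well) attach for 2 h; next, compounds are pin-added and incubated 48 h at 37 °C; finally, luciferase reagent is added and luminescence read after 15 min.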
# D3 ag: activates the human D3 dopamine receptor; 0.58% of 410,000 active; max activation, %; P35462; D3R DiscoveRx beta-arrestin cells, luminescence, 90 min; in the data active = max activation above about 30%; note: 0% is about no effect
#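 Agonist mode: compounds and dopamine controls were applied to plated cells for 90 min at 37 degrees C after an overnight attachment at 1500 cells/well. Luminescent read-out followed 30 - 60 minutes at room temperature with DiscoveRx detection reagent.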
# RGS4 inh: inhibitors of human regulator of G protein signaling 4; 0.039% of 390,000 active; Potency, µM (highest dose often 114 µM), inactives show at the top dose activity change, negative = inhibition, actives largely listed as inhibitors; Transcreener GDP fluorescence polarization, RGS4-accelerated GTP hydrolysis; P49798; AID 504845; note: potency is the fitted concentration of half-maximal effect; % is set by controls: 0 for no effect and ±100 for the full control effect; nearly all actives have a fitted effect of over 75% in size
# Target sequence (P49798 whole entry, looked up): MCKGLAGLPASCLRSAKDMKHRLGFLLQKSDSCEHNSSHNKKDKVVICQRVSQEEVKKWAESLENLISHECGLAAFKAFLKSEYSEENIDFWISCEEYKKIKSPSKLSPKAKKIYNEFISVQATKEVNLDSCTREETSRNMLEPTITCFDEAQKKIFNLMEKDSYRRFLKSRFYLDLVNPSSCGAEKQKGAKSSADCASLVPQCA
#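 MLSMR compounds (23 nl, pin-transferred) preincubated 10 min at room temperature with a 500nM (2x) first reagent, then RGS4 at 900nM (2x) plus Transcreener GDP mix added; fluorescence polarization (620/688 nm) read before and after 90 min at 30 °C.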
# PTHR1 ag: activates the human parathyroid hormone receptor PTHR1 | HEK293 GP2 PTHR1 cells, GloSensor cAMP luminescence, 1 h | 0.075% of 410,000 active | Potency, µM (titrated, usually from 115 µM), inactives show at the highest dose activation, actives largely listed as activators | Q03431; note: potency is the fitted concentration of half-maximal effect; nearly all actives have a fitted effect of over 55% in size
#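 HEK-293-derived GP2 cells expressing PTHR1 and a GloSensor cAMP reporter, 3,000/well, plated overnight, given luciferin plus IBMX (each 0.5 mM as added) for 1 h at 37 °C, then compound for 1 h at 37 °C. Luminescence was read after 15 min at room temperature.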
# * hit, by the source's call; i = inactive; ? = inconclusive; . = no result shown; [ ] = another dose, or the depositor's remark. Unless noted, calls come from the whole dose curve; as a rule, active = well fitted curve in the direction sought with a large enough effect; inconclusive = small, poorly fitted or top-dose-only effect, or another doubt; inactive = no such curve, though single readings can be large; an effect the other way counts as inactive or inconclusive.
SMILES,DRD3 antagonist,B2AR arrestin,BRCA1 expr act,D3 ag,RGS4 inh,PTHR1 ag
COc1cc(NC(=O)C(C)C)ccc1NC(=O)c1cc2ccccc2o1,-10,0%,8.9µM*,7,-14%,-19%
O=C(CSc1nc(C2CC2)nc2sc3c(c12)CCCC3)NCc1ccco1,-112*,0%,8%,-4,-3%,-25%[57.5 µM]
CS(=O)(=O)N(CC(=O)N1CCCCCC1)Cc1ccc(Cl)cc1,-78*,0%,-15%,-3,4%,0%
CC(=O)n1c2ccccc2c2c1c1ccccc1n2C,-56*,0%,-52%,13,-14%,26%[57.5 µM]
O=C(Cn1cc(SCc2ccc(Br)cc2)c2ccccc21)N1CCCCC1,.,.,.,-1,10%,-15%
CCC(C(=O)OCC(=O)Nc1ccc2[nH]c(=O)[nH]c2c1)c1ccccc1 (stereo unspecified),-13,0%,-14%,-16,9%,i
Cc1ccc(C)c(NC(=O)c2ccc3c(c2)CCCN3S(C)(=O)=O)c1,.,.,.,-11,-19%,-50%
CC(C)N1CC(C(=O)Nc2ccc(Cl)c([N+](=O)[O-])c2)CC1=O (stereo unspecified),4,0%,-5%,1,-22%,-22%
O=C(Nc1ccccc1F)c1ccc(CN2CCc3ccccc3C2)cc1,0,0%,-6%,-12,-11%,-33%
Cc1ccnc2nc(C(=O)OCC(=O)N(C)C3CCCCC3)nn12,0,.,3%,-10,.,24%
O=c1c2ccccc2nc2ccc(NCc3cccs3)nn12,2,3%,11µM*,8,6%,-1%
C(=C\c1ccccc1)/CN1CCN(C(c2nnnn2C2CCCCC2)C2CC2)CC1 (stereo unspecified),-4,.,-13%,-7,.,i
O=C(Cc1ccccc1)Nc1cccc(-c2nnc(-c3ccco3)o2)c1,55,-1%,16%,9,-7%,i
CN(C)c1ccc(/C=C/CNC[C@H]2O[C@@H](n3ccc(N)nc3=O)[C@H](O)[C@@H]2O)cc1,-18,.,21%,-8,.,-3%
COCc1ccc(-c2c(-c3ccc(OC)cc3)oc(=O)c3cc(OC)c(OC)cc23)cc1,98,0%,27%,34*,16%,-51%
COc1ccc(-n2ncc(C(C)NS(=O)(=O)c3cccs3)c2C)cc1 (stereo unspecified),-76*,3%,-17%,-2,-4%,i
CCn1c(=O)cc(OCC(=O)NCCCN2CCCC2=O)c2ccccc21,-1,-1%,-27%,0,19%[11.4 µM],?
O=C(CN1CCC(C(=O)c2ccc(F)cc2)CC1)Nc1ccccc1,-81*,0%,-57%,-28,43%,-27%
COc1ccccc1OCCCCN1CCCCC1,?,0%,1%,-4,16%,-5%
COC(=O)Cc1cc(OC)c(OC)cc1S(=O)(=O)N(C)C,7,0%,0%,8,-8%,i
CC(C)(C)c1ccc(C(=O)Nc2ccc(C(=O)OCc3cc(=O)n4ccsc4n3)cc2)cc1,.,.,.,26,-3%,-50%
C/C(=N\NC(=O)c1ccccc1)c1cccc(Br)c1,1,0%,10µM*,-7,-3%,-15%
Clc1cccc(CSc2nc3ccncc3[nH]2)c1,6,-1%,8.9µM*,-7,13%,-13%
N#C/C(=C/c1ccc(N2CCCCCC2)o1)c1ccc(Cl)cc1,-64*,-1%,-42%,-26,?,-22%
COc1cc(C(=O)N2CCC(C(=O)Nc3cccc(C(C)=O)c3)CC2)cc(OC)c1OC,-53*,0%,2%,0,-12%,i
SMILES,DRD3 antagonist,B2AR arrestin,BRCA1 expr act,D3 ag,RGS4 inh,PTHR1 ag
COc1ccccc1C(=O)NC(=S)Nc1cccnc1Cl,19,0%,-55%,-2,?,-32%
CCc1ccc(CN2CCN(C(=O)c3ccco3)CC2)cc1,-16,0%,13%,69*,5%,i
O=C(N/N=C(\c1ccccc1)c1cccnc1)c1cccc(F)c1,-75*,-1%,-91%,-11,-11%,-40%
COc1ccccc1NNC(=O)c1cc(C(C)(C)C)nn1Cc1ccccc1,23,0%,10µM*,7,-7%,-13%
CC1=C(C(=O)Nc2ccc(C)cc2C)C(c2ccccc2F)n2nc(SCC(=O)c3ccc(C)cc3)nc2N1 (stereo unspecified),.,.,.,-7,6%,i
COc1ccccc1C(=O)NCCN1CCN(c2ccccc2)CC1,0,0%,-2%,42*,21%,i
O=C1C(CO)C(CO)C(CO)C1CO (stereo unspecified),-6,.,-19%,39*,27%,-8%
COc1ccc(Nc2nc(Nc3ccc(OC)cc3OC)nc(N3CCOCC3)n2)c(OC)c1,.,.,.,40*,10%,-24%
CC1CCCN(C(=O)CSc2nnc(-c3cccnc3)n2C2CCCCC2)C1 (stereo unspecified),12,0%,7%,8,-7%,i
C/C=C(\C)CN1CCN(c2ccccc2F)CC1,-30,0%,2%,-3,2%,i
CC(C)(C)OC(=O)N1CCC(NC(=O)c2nc[nH]c2C(=O)N2CCN(C(=O)OC(C)(C)C)CC2)CC1,6,-1%,-1%,7,1%,i
CCCN(CCO)CCCc1ccccc1,52,0%,1%,4,-13%,-13%[57.5 µM]
O=S(=O)(Nc1ccc2c(c1)nc1n2CCN(Cc2ccccc2)C1)c1ccc(Cl)cc1,-58*,0%,2%[1.84 µM],-4,-11%,-25%
O=S(=O)(c1ccccc1)c1nc(-c2ccccc2Cl)oc1NCCCN1CCOCC1,-71*,0%,3%,-17,-16%,-17%
COc1ccc(OCCN2CCN(C(=O)c3ccc(OC)cc3)CC2)cc1,0,0%,-1%,92*,-2%,-23%
N#C/C(=C/c1ccc(N2CCCCC2)o1)c1cccc(F)c1,-69*,4%,-48%,-55,-112%,-10%[57.5 µM]
Cc1cccc(OCCNc2cc(N3CCOCC3)ccc2[N+](=O)[O-])c1,23,0%,28%,8,9%,i
O=C1[C@H](Cc2ccccc2)NCC=CC[C@@H](c2ccc(Cl)cc2)N1Cc1ccccc1,1,.,-20%,-4,8%,8%
O=C(c1cccc([N+](=O)[O-])c1)N1CCN(C/C=C/c2ccccc2)CC1,-11,3%,10%,32*,-16%,-24%

# High-throughput results from PubChem BioAssay.
